The values that follow come from paper PMC5540273 (PLoS ONE, 2017).
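Further: KINOMEscan kinase panel screen.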

The first assay relates to PIKFYVE. The following applies: concentration: 1 μM, replicates: in singlicate; n = 1.
In the case of `Cc1cccc(-c2nc(-c3ccc(S(C)(=O)=O)cc3)sc2-c2ccncc2)c1`, the “%Inh” value stood at 25%.

For the compound `Cc1ccc(NC(=O)c2ccnc(N3CCN(C)CC3)c2)cc1-c1ccc(C(=O)NCC2CC2)cc1` [GW775604], the “%Inh” value is listed as 0%.

For the compound `COc1ccc(COc2cc(-n3cnc4ccccc43)sc2C(N)=O)cc1` [GSK1024304], the “%Inh” value is 0%.

`Fc1ccc(-c2ncn(CCCN3CCOCC3)c2-c2ccccn2)cc1` [SB-211742]: the “%Inh” value came out at 9%.

`CCCCCc1nc2c(N)ncnc2n1CCCCC` [SKF-97255]: the “%Inh” value is 0%.

Turning to `N#Cc1c(N2CCOCC2)sc(-c2ccn[nH]2)c1-c1ccc(Cl)cc1`, the “%Inh” value was determined as 44%.

Regarding `O=C(Nc1cccc(-c2nn3ncccc3c2-c2ccnc(Nc3cccc(C(F)(F)F)c3)n2)c1)c1c(F)cccc1F` [GSK299495], the “%Inh” value is given as 15%.

As to `CC(=O)Nc1ccc(COc2ccc(Nc3ccnc4cc(-c5ccccn5)ccc34)cc2)cc1.Cl` [GW440148], the “%Inh” value stood at 2%.

Take `c1ccc(-c2cc(-c3c[nH]nc3-c3ccccn3)ccn2)cc1` [GW576604]: the “%Inh” value is recorded as 0%.

On to `O=C(c1ccc(-c2cc(-c3c[nH]nc3-c3ccccn3)ccn2)cc1)N1CCOCC1` [GW812171], for which the “%Inh” value stood at 0%.

As to `Nc1nc(-c2ccc3c(N)n[nH]c3c2)cc(N2CCCC2)n1` [GSK2227430], the “%Inh” value was 0%.

With `COc1ccc(Nc2nccc(N3CCC(NC(=O)Nc4cccc(C(C)=O)c4)C3)n2)cc1` (stereo not shown) [GSK1379731], the “%Inh” value was 0%.

With `O=C1Cc2cc(Nc3nc(NCc4cccc(S(=O)(=O)C(F)(F)F)c4)ncc3C(F)(F)F)ccc2N1`, the “%Inh” value amounted to 6%.

In the case of `Cc1cccc(Cn2ccn3c(=O)cc(N4CCOCC4)nc23)c1` [GSK2297542], the “%Inh” value came out at 0%.

As to `O=c1cc(N2CCOCC2)nc2n(Cc3cccc(F)c3)ccn12` [GSK2297430], the “%Inh” value turned out to be 0%.

In the case of `Cc1nnc(-c2ccc3occ(-c4ccc(C(C)O)cc4)c3c2)o1` (stereo not shown), the “%Inh” value worked out at 0%.

As to `O=c1cc(N2CCOCC2)nc2n(Cc3cccc4ccccc34)ccn12` [GSK2333389], the “%Inh” value turned out to be 0%.

In the case of `Fc1ccc(-c2ncn(CCCN3CCOCC3)c2-c2cccnc2)cc1` [SB-211743], the “%Inh” value is reported as 0%.

On to `Cc1ccc(C(=O)NCC(N)=O)cc1-n1c(C)cc(OCc2ccc(F)cc2F)c(Br)c1=O`, for which the “%Inh” value came out at 20%.

As to `Cn1ccc2ncnc(Oc3ccc(NC(=O)Nc4ccncc4)c(Cl)c3)c21`, the “%Inh” value was found to be 8%.

Take `COc1ccc(Nc2ncc(C#N)c(Nc3ccccc3C(N)=O)n2)cc1N1CCN(C)CC1.Cl` [GSK1558669]: the “%Inh” value came to 94.4%.

For `COc1ccc(S(=O)(=O)NC2CCN(c3cc(C)nc(Nc4cccc(C#N)c4)n3)CC2)cc1.O=C(O)C(F)(F)F` [GSK1653539], the “%Inh” value is reported as 0%.

Turning to `c1ccc(-c2n[nH]cc2-c2ccnc3ccccc23)nc1` [GW271431], the “%Inh” value amounted to 0%.

In the case of `NCCNS(=O)(=O)c1ccc(-c2ccnc3[nH]ccc23)cc1` [GSK977617], the “%Inh” value stood at 0%.

As to `Nc1nccc(-c2c(-c3ccc(F)cc3)ncn2C2CCN(CC(F)(F)F)CC2)n1` [SB-236560], the “%Inh” value is listed as 59%.

In the case of `COc1cc2ncn(-c3cc(OCc4sccc4Cl)c(C(N)=O)s3)c2cc1OC` [GSK448459], the “%Inh” value is on record as 0%.

Turning to `O=c1cc(N2CCOCC2)nc2n(Cc3cccc(Cl)c3Cl)c(C3CC3)nn12` [GSK2358994], the “%Inh” value amounted to 0%.

For the compound `CCc1nc(-c2cccc(C)c2)c(-c2ccnc(NCc3ccccc3)c2)s1`, the “%Inh” value stood at 0%.

On to `CSc1ccc(-c2cc3ncnc(SCC(=O)O)c3s2)cc1`, for which the “%Inh” value was found to be 28%.

In the case of `COc1ccc(Nc2nccc(N3CCC(NC(=O)Nc4cc(C)ccc4C)C3)n2)cc1` (stereo not shown) [GSK1379741], the “%Inh” value was 0%.

Take `CC(C)(C)n1cnc2c(N)ncnc21` [SKF-97359]: the “%Inh” value is reported as 51%.

For `O=C(Nc1n[nH]c2cc(-c3cccc(F)c3)ccc12)C1CC1` [SB-735464], the “%Inh” value came out at 0%.

Turning to `Cc1c2ccc(N(C)c3ccnc(Nc4cccc(S(N)(=O)=O)c4)n3)cc2nn1Cc1ccccc1.Cl.Cl` [GW787226], the “%Inh” value turned out to be 0%.

Regarding `O=C(NCCNc1ccnc(Nc2ccc(F)cc2)n1)c1cc2ccccc2s1` [GSK1379874], the “%Inh” value is 0%.

Regarding `Cc1cn2c(=O)cc(N3CCOCC3)nc2n1Cc1cccc(Cl)c1Cl` [GSK2334006], the “%Inh” value turned out to be 50%.

Another assay has as its system PIM1. The following applies: concentration: 1 μM, replicates: in singlicate; n = 1.
For the compound `Cc1cccc(-c2nc(-c3ccc(S(C)(=O)=O)cc3)sc2-c2ccncc2)c1`, the “%Inh” value is on record as 13%.

As for `Cc1ccc(NC(=O)c2ccnc(N3CCN(C)CC3)c2)cc1-c1ccc(C(=O)NCC2CC2)cc1` [GW775604], the “%Inh” value was 0%.

In the case of `COc1ccc(COc2cc(-n3cnc4ccccc43)sc2C(N)=O)cc1` [GSK1024304], the “%Inh” value is on record as 11%.

Take `Fc1ccc(-c2ncn(CCCN3CCOCC3)c2-c2ccccn2)cc1` [SB-211742]: the “%Inh” value came to 0%.

Consider `CCCCCc1nc2c(N)ncnc2n1CCCCC` [SKF-97255], for which the “%Inh” value is reported as 0%.

As to `N#Cc1c(N2CCOCC2)sc(-c2ccn[nH]2)c1-c1ccc(Cl)cc1`, the “%Inh” value turned out to be 18%.

In the case of `O=C(Nc1cccc(-c2nn3ncccc3c2-c2ccnc(Nc3cccc(C(F)(F)F)c3)n2)c1)c1c(F)cccc1F` [GSK299495], the “%Inh” value was 0%.

Turning to `CC(=O)Nc1ccc(COc2ccc(Nc3ccnc4cc(-c5ccccn5)ccc34)cc2)cc1.Cl` [GW440148], the “%Inh” value amounted to 17%.

Take `c1ccc(-c2cc(-c3c[nH]nc3-c3ccccn3)ccn2)cc1` [GW576604]: the “%Inh” value was determined as 0%.

Take `O=C(c1ccc(-c2cc(-c3c[nH]nc3-c3ccccn3)ccn2)cc1)N1CCOCC1` [GW812171]: the “%Inh” value came out at 24%.

Regarding `Nc1nc(-c2ccc3c(N)n[nH]c3c2)cc(N2CCCC2)n1` [GSK2227430], the “%Inh” value was 20%.

For `COc1ccc(Nc2nccc(N3CCC(NC(=O)Nc4cccc(C(C)=O)c4)C3)n2)cc1` (stereo not shown) [GSK1379731], the “%Inh” value came out at 0%.

For the compound `O=C1Cc2cc(Nc3nc(NCc4cccc(S(=O)(=O)C(F)(F)F)c4)ncc3C(F)(F)F)ccc2N1`, the “%Inh” value stood at 100%.

For `Cc1cccc(Cn2ccn3c(=O)cc(N4CCOCC4)nc23)c1` [GSK2297542], the “%Inh” value was 29%.

With `O=c1cc(N2CCOCC2)nc2n(Cc3cccc(F)c3)ccn12` [GSK2297430], the “%Inh” value was 11%.

Turning to `Cc1nnc(-c2ccc3occ(-c4ccc(C(C)O)cc4)c3c2)o1` (stereo not shown), the “%Inh” value is 24%.

Take `CC(C)(CN)c1nc(-c2ccc(Cl)c(O)c2)c(-c2ccncc2)[nH]1.O=C(O)C(F)(F)F` [SB-477794]: the “%Inh” value was found to be 0%.

Turning to `O=c1cc(N2CCOCC2)nc2n(Cc3cccc4ccccc34)ccn12` [GSK2333389], the “%Inh” value worked out at 0%.

`Fc1ccc(-c2ncn(CCCN3CCOCC3)c2-c2cccnc2)cc1` [SB-211743]: the “%Inh” value is 12%.

Turning to `Cc1ccc(C(=O)NCC(N)=O)cc1-n1c(C)cc(OCc2ccc(F)cc2F)c(Br)c1=O`, the “%Inh” value was 23%.

As to `Cn1ccc2ncnc(Oc3ccc(NC(=O)Nc4ccncc4)c(Cl)c3)c21`, the “%Inh” value is recorded as 0%.

Consider `COc1ccc(Nc2ncc(C#N)c(Nc3ccccc3C(N)=O)n2)cc1N1CCN(C)CC1.Cl` [GSK1558669], for which the “%Inh” value worked out at 97.4%.

In the case of `COc1ccc(S(=O)(=O)NC2CCN(c3cc(C)nc(Nc4cccc(C#N)c4)n3)CC2)cc1.O=C(O)C(F)(F)F` [GSK1653539], the “%Inh” value was 25%.

In the case of `c1ccc(-c2n[nH]cc2-c2ccnc3ccccc23)nc1` [GW271431], the “%Inh” value was found to be 8%.

Turning to `Nc1nccc(-c2c(-c3ccc(F)cc3)ncn2C2CCN(CC(F)(F)F)CC2)n1` [SB-236560], the “%Inh” value came to 0%.

`COc1cc2ncn(-c3cc(OCc4sccc4Cl)c(C(N)=O)s3)c2cc1OC` [GSK448459]: the “%Inh” value is on record as 11%.

Take `O=c1cc(N2CCOCC2)nc2n(Cc3cccc(Cl)c3Cl)c(C3CC3)nn12` [GSK2358994]: the “%Inh” value came out at 0%.

Turning to `CCc1nc(-c2cccc(C)c2)c(-c2ccnc(NCc3ccccc3)c2)s1`, the “%Inh” value was 21%.

As for `CSc1ccc(-c2cc3ncnc(SCC(=O)O)c3s2)cc1`, the “%Inh” value came out at 0%.

Consider `COc1ccc(Nc2nccc(N3CCC(NC(=O)Nc4cc(C)ccc4C)C3)n2)cc1` (stereo not shown) [GSK1379741], for which the “%Inh” value was 0%.

For the compound `CC(C)(C)n1cnc2c(N)ncnc21` [SKF-97359], the “%Inh” value came out at 0%.

In the case of `O=C(Nc1n[nH]c2cc(-c3cccc(F)c3)ccc12)C1CC1` [SB-735464], the “%Inh” value is 2%.

Turning to `Cc1c2ccc(N(C)c3ccnc(Nc4cccc(S(N)(=O)=O)c4)n3)cc2nn1Cc1ccccc1.Cl.Cl` [GW787226], the “%Inh” value was determined as 0%.

Regarding `O=C(NCCNc1ccnc(Nc2ccc(F)cc2)n1)c1cc2ccccc2s1` [GSK1379874], the “%Inh” value was 0%.

As to `Cc1cn2c(=O)cc(N3CCOCC3)nc2n1Cc1cccc(Cl)c1Cl` [GSK2334006], the “%Inh” value was 10%.
